Test results published in PubChem BioAssay (Tox21).
Results filed as inconclusive are left out. Calls of active or inactive are those of the source. Unless noted, calls come from the whole dose curve; as a rule, active = well fitted curve in the direction sought with a large enough effect in the repeat runs; inconclusive = weak or mixed curves; inactive = no such curve, though single readings can be large; an effect the other way counts as inactive or inconclusive.

What was measured:
[1] = qHTS assay to test for compound auto fluorescence at 535 nm (green) in HEK293 cells (AID 720680)
[2] = qHTS assay to test for compound auto fluorescence at 460 nm (blue) in HEK293 cell free culture (AID 720681)
Summary of the method: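 Test compounds were pinned into cell-free culture medium (DMEM with 10% FBS) and fluorescence was read directly at Ex/Em 405/460 nm. Signals were expressed as fluorescence equivalents of triamterene, with DMSO vehicle as control.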

[3] = qHTS assay to test for compound auto fluorescence at 535 nm (green) in HEK293 cell free culture (AID 720682)
Summary of the method: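 Steps: dispense DMEM/10% FBS into empty wells; pin in compound or DMSO; measure fluorescence at 485/535 nm. Values are fluorescein equivalents.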

[4] = qHTS assay to test for compound auto fluorescence at 590 nm (red) in HEK293 cell free culture (AID 720683)
Summary of the method: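 Tox21 10K library compounds were pinned into cell-free DMEM with 10% FBS and fluorescence was read at excitation 540 nm. Activity is expressed as Rose Bengal sodium equivalency.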

[5] = qHTS assay to test for compound auto fluorescence at 590 nm (red) in HepG2 cell free culture (AID 720684)
Summary of the method: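 Measured in medium alone (MEM containing 10% FBS) following pintool addition of compound; emission at 590 nm with 540 nm excitation, referenced to Rose Bengal sodium.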

[6] = qHTS assay to test for compound auto fluorescence at 460 nm (blue) in HepG2 cell free culture (AID 720685)
Summary of the method: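 Compound (23 nL) or DMSO pinned into cell-free MEM with 10% FBS; blue fluorescence read at 405/460 nm excitation/emission, expressed as auto-fluorescence equivalency to triamterene.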

[7] = qHTS assay to test for compound auto fluorescence at 535 nm (green) in HepG2 cell free culture (AID 720686)
[8] = qHTS assay to test for compound auto fluorescence at 460 nm (blue) in HepG2 cells (AID 720687)
Summary of the method: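 Cells (2,000/well in MEM with 10% FBS) attached overnight at 37 C, then were exposed to compound or DMSO for 1 hr at 37 C, 5% CO2. Fluorescence read at Ex/Em 405/460 nm, expressed as triamterene-equivalent signal.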

[9] = biological target: Glucocorticoid receptor (Homo sapiens) (UniProt P04150); experiment: qHTS assay to identify small molecule agonists of the glucocorticoid receptor (GR) signaling pathway (AID 720691; active = well fitted activation curve with a large enough effect in the signal ratio in the repeat runs, not every such curve was filed as active; the % refers to the signal ratio)
Summary of the method: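 Reporter read-out: fluorescence intensity following 2 h room-temperature LiveBLAzer B/G FRET substrate loading. Prior step: GR-bla HeLa cells held 4 h, then treated 18 h at 37 C.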

[10] = biological target: Glucocorticoid receptor (Homo sapiens) (UniProt P04150); experiment: qHTS assay to identify small molecule antagonists of the glucocorticoid receptor (GR) signaling pathway (AID 720692; active = well fitted inhibition curve with a large enough effect in the signal ratio in the repeat runs, not every such curve was filed as active; the % refers to the signal ratio; note: potency is the fitted concentration of half-maximal effect)
Summary of the method: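 Dexamethasone (5 nM final) stimulated a stably integrated GRE-beta-lactamase reporter in HeLa cells during 18 h co-incubation with compounds; signal was quantified as fluorescence intensity of B/G FRET substrate after 2 h.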

[11] = qHTS assay for identifying genotoxic compounds that show differential cytotoxicity against isogenic chicken DT40 cell lines with known DNA damage response pathways - wild type cell line (AID 743012); note: nearly all actives have a fitted effect of over 60% in size; note: potency is the fitted concentration of half-maximal effect
Summary of the method: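 Using parental DT40 (300 cells/well), compounds delivered in DMSO incubate 40 h at 37 C/5% CO2. CellTiter-Glo reagent then stands 30 min at room temperature, and luminescence gives cell viability.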

[12] = qHTS assay for identifying genotoxic compounds that show differential cytotoxicity against isogenic chicken DT40 cell lines with known DNA damage response pathways - Rev3 mutant cell line (AID 743014); note: nearly all actives have a fitted effect of over 55% in size; note: potency is the fitted concentration of half-maximal effect
[13] = qHTS assay to identify small molecule antagonists of the androgen receptor (AR) signaling pathway - cell viability counter screen (AID 743033; note: nearly all actives have a fitted effect of over 45% in size; note: potency is the fitted concentration of half-maximal effect)
[14] = qHTS assay to identify small molecule antagonists of the androgen receptor (AR) signaling pathway using the MDA cell line - cell viability counter screen (AID 743041; note: nearly all actives have a fitted effect of over 45% in size)
Summary of the method: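 Viability counter screen run alongside the AR antagonist reporter: cells seeded 5 h before compound, R1881 added, 16 h incubation at 37C without CO2, fluorescent CellTiter-Fluor signal quantified.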

[15] = qHTS assay to identify small molecule antagonists of the glucocorticoid receptor (GR) signaling pathway - cell viability counter screen (AID 720693); note: nearly all actives have a fitted effect of over 55% in size
[16] = qHTS assay for identifying genotoxic compounds that show differential cytotoxicity against isogenic chicken DT40 cell lines with known DNA damage response pathways - Rad54/Ku70 mutant cell line (AID 743015); note: nearly all actives have a fitted effect of over 60% in size; note: potency is the fitted concentration of half-maximal effect
[17] = biological target: Androgen receptor (Homo sapiens) (UniProt P10275); experiment: qHTS assay to identify small molecule antagonists of the androgen receptor (AR) signaling pathway (AID 743035; active = well fitted inhibition curve with a large enough effect in the signal ratio in the repeat runs, not every such curve was filed as active; the % refers to the signal ratio)
Summary of the method: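 Using qHTS, AR-UAS-bla GripTite HEK293 cells received compound, then R1881, and were cultured 16 h at 37C/5% CO2 before a 2 h room-temperature LiveBLAzer B/G FRET substrate step and fluorescence measurement.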

[18] = biological target: Androgen receptor (Homo sapiens) (UniProt P10275); experiment: qHTS assay to identify small molecule agonists of the androgen receptor (AR) signaling pathway using the MDA cell line (AID 743040; note: nearly all actives have a fitted effect of over 20% in size)
Summary of the method: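 Luminescence from ONE-Glo, read after 30 min at room temperature, reflects MMTV-driven luciferase in MDA-kb2 cells (AR- and GR-responsive). Treatment lasted 16 h at 37C, 0% CO2.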

[19] = biological target: Androgen receptor (Homo sapiens) (UniProt P10275); experiment: qHTS assay to identify small molecule agonists of the androgen receptor (AR) signaling pathway (AID 743036; active = well fitted activation curve with a large enough effect in the signal ratio in the repeat runs, with a control signal flat, not every such curve was filed as active; the % refers to the signal ratio)
Summary of the method: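 Reporter line: GeneBLAzer AR-UAS-bla-GripTite (HEK293). Steps: plate cells, 4 h rest, add compounds, 16 h at 37C, add LiveBLAzer B/G substrate, 2 h at RT, read fluorescence.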

[20] = biological target: Androgen receptor (Homo sapiens) (UniProt P10275); experiment: qHTS assay to identify small molecule antagonists of the androgen receptor (AR) signaling pathway using the MDA cell line (AID 743042; note: nearly all actives have a fitted effect of over 55% in size)
Summary of the method: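 MDA-kb2 cells (human breast carcinoma, stably carrying an MMTV-luciferase reporter responsive to AR and GR) were plated at 3,000 cells/well and preincubated 5 hr at 37C, then given compound plus R1881 agonist for 16 h. ONE-Glo luminescence was read.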

Measured: Potency

Chain of Androgen receptor (Homo sapiens) (P10275 whole entry, looked up): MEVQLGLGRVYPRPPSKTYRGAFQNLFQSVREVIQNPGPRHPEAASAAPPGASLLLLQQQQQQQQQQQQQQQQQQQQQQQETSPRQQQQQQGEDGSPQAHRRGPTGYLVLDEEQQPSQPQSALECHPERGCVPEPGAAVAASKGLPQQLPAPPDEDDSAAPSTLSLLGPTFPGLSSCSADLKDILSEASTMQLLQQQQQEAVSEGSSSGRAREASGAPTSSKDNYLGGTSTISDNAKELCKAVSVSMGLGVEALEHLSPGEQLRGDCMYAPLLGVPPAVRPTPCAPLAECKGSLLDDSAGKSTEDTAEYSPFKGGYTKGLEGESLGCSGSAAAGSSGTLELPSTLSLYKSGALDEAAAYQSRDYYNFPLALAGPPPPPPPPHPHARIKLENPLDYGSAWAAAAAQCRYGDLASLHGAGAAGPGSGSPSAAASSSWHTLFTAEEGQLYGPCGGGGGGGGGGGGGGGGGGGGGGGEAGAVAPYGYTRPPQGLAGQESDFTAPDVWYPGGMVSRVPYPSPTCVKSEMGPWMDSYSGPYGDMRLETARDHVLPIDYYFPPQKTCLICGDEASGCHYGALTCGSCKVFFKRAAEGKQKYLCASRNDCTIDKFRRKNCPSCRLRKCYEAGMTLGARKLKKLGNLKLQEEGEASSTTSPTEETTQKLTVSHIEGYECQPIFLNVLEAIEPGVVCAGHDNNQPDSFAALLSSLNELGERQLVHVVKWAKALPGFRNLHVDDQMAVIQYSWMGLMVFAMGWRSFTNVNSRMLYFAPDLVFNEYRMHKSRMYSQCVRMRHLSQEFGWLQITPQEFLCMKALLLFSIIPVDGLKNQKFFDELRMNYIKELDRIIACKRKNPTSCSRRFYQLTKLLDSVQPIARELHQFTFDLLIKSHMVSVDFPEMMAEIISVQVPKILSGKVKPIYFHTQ
Chain of Glucocorticoid receptor (Homo sapiens) (P04150 whole entry, looked up): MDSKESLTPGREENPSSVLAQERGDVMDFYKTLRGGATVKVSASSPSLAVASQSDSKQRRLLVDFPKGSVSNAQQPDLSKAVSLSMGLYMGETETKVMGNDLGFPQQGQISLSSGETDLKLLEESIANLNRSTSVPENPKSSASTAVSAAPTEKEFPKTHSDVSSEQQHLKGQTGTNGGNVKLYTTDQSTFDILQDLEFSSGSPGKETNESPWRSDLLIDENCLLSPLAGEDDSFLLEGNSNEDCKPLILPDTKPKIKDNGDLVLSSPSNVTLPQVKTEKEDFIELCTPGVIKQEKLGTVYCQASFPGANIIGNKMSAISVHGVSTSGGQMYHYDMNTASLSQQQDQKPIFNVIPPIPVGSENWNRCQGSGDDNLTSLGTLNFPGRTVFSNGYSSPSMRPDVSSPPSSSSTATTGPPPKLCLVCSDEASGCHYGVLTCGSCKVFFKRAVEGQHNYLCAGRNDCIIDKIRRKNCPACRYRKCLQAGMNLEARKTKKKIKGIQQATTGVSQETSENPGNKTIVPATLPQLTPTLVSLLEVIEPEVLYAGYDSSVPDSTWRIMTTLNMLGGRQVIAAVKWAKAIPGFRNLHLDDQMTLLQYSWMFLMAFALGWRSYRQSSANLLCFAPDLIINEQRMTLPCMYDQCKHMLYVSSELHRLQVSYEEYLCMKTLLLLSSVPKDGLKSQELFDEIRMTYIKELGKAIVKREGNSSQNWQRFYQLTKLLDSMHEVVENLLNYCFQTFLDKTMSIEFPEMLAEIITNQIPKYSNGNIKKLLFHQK

Oc1cccc(O)c1O
active: [11] 26.6 µM | [12] 48.1 µM
not listed: [15] | [16] | [17] | [18] | [19] | [20]
inactive: all other assays above

CCCCCCCC/C=C\CCCCCCCCO
not listed: [15] | [16] | [17] | [18] | [19] | [20]
inactive: all other assays above

COc1ccccc1Oc1c(NS(=O)(=O)c2ccc(C(C)(C)C)cc2)nc(-c2ncccn2)nc1OCCO
not listed: [17] | [18] | [19] | [20]
inactive: all other assays above

CCn1cc(C(=O)O)c(=O)c2cc(F)c(N3CCNCC3)cc21
not listed: [16] | [17] | [18] | [19] | [20]
inactive: all other assays above

FC(F)(F)c1ccccc1Cl
not listed: [10] | [16] | [17] | [18] | [19] | [20]
inactive: all other assays above

CCOc1cccc(-n2cc(C(=O)N3CCN(c4cc(C(=O)O)c5ccccc5c4)CC3)nc2-c2ccc(C)cc2)c1
active: [10] 14.8 µM
not listed: [11] | [12] | [14] | [16] | [19] | [20]
inactive: all other assays above

CCC(C)(C)OC
not listed: [17] | [18] | [19] | [20]
inactive: all other assays above

c1csc(SSc2cccs2)c1
active: [11] 12.2 µM | [12] 6.86 µM | [16] 10.9 µM | [13] 38.9 µM
not listed: [10] | [17] | [18] | [19] | [20]
inactive: all other assays above

C=CC(C)(CCC=C(C)C)OC(=O)CC(C)C (stereo not given)
not listed: [17] | [18] | [19] | [20]
inactive: all other assays above

CCCCN1CCCC1C(=O)Nc1c(C)cc(C)cc1C (stereo not given)
active: [11] 16.8 µM | [16] 29.8 µM
not listed: [12] | [15] | [17] | [18] | [19] | [20]
inactive: all other assays above

C=C1C[C@@]23CC[C@H]4[C@@](C)(CCC[C@@]4(C)C(=O)O[C@@H]4O[C@H](CO)[C@@H](O)[C@H](O)[C@H]4O)[C@@H]2CC[C@]1(O[C@@H]1O[C@H](CO)[C@@H](O)[C@H](O[C@@H]2O[C@H](CO)[C@@H](O)[C@H](O)[C@H]2O)[C@H]1O[C@@H]1O[C@H](CO)[C@@H](O)[C@H](O)[C@H]1O)C3
not listed: [10]
inactive: all other assays above

CC=C(Cl)Cl
not listed: [10] | [17] | [18] | [19] | [20]
inactive: all other assays above

CO/N=C(/C(=O)N[C@@H]1C(=O)N2C(C(=O)O)=C(COC(N)=O)CS[C@H]12)c1ccco1
not listed: [10] | [17] | [18] | [19] | [20]
inactive: all other assays above

CCCCCCC(C)(C)C(=O)O
not listed: [12] | [17]
inactive: all other assays above

CC1CC(C)C(=O)C1=O (stereo not given)
not listed: [15] | [17] | [18] | [19] | [20]
inactive: all other assays above
